Here are results for 15 compounds from PubChem BioAssay (NCI).

Test systems include T-47D breast; BT-549 breast; MDA-MB-435 melanoma; SW-620 colon; MCF7 breast; HCT-116 colon; HCC-2998 colon; KM12 colon.
What all share (experiment): NCI-60 one-dose screen, 48 h (100 = growth as untreated, 0 = no growth, -100 = all killed)
Conditions in all cases: 10 µM unless noted

SMILES strings stand for the structures. About 83,000 compounds went through this panel and 20% of them were active in at least one assay; those are over-represented in the sample as a whole.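 Method: cells in 96-well plates; compound added at one concentration; 48 h incubation; percent growth measured; values under 10 scored active.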 Values without a mark were called inactive. Activity calls are given as the source filed them.

On to `O=C1/C(=C/c2ccc(Cl)cc2)COc2ccc(O)cc21`, for which the growth was 83.5% with T-47D breast; 80.5% in the experiment with BT-549 breast; 64.7% in the experiment on MDA-MB-435 melanoma; 2.28% (active) in the experiment with SW-620 colon; 5.46% (active) in the experiment on MCF7 breast; 4.5% (active) in the experiment with HCT-116 colon. The growth in the experiment on HCC-2998 colon is 83.8%; in the experiment with KM12 colon it was 20.3%.

`CC1=NN(c2nc(SCC(=O)Nc3nc4ccc(C)cc4s3)nc(-c3ccccc3)c2C#N)C(=O)C1`: the growth is 91.3% in the experiment with T-47D breast; 95.5% in the experiment with BT-549 breast; 103% in the experiment with MDA-MB-435 melanoma; 102% with SW-620 colon; 96.8% in the experiment with MCF7 breast; 101% in the experiment on HCT-116 colon. For the same compound, the values for the growth in the experiment on HCC-2998 colon and in the experiment with KM12 colon were 104% and 101%, respectively.

Regarding `CN[C@]12CC3(C=CC(=O)C=C3)O[C@@]1(Cc1ccc(OC)cc1)N(C)C(=O)N2`, the growth is 16.6% in the experiment on T-47D breast; 41.5% in the experiment with BT-549 breast; 1.71% (active) with MDA-MB-435 melanoma; 11.1% in the experiment on SW-620 colon; 23.3% in the experiment on MCF7 breast; -35.2% (active) in the experiment on HCT-116 colon. Besides, the values for the growth in the experiment with HCC-2998 colon and in the experiment on KM12 colon were 32.7% and 9.7% (active), respectively.

`COc1cc(-c2nc(SCCC(C)C)nc(Nc3ccccc3Cl)c2C#N)cc(OC)c1OC`: the growth with T-47D breast is 81.5%; with BT-549 breast, 88.4%; with MDA-MB-435 melanoma, 96.6%; with SW-620 colon, 102%; with MCF7 breast, 85.7%; in the experiment with HCT-116 colon, 89.3%. Moreover, the growth in the experiment with HCC-2998 colon is 109%; with KM12 colon it was 96.3%.

Consider `C[C@]12C=CC(=O)C=C1CCC1C2[C@@H](O)C[C@@]2(C)C1CC[C@]2(O)C(=O)COC(=O)CCC(=O)O` (stereo not given in full), for which the growth was 111% in the experiment on T-47D breast; 89.7% in the experiment on BT-549 breast; 99.9% in the experiment on MDA-MB-435 melanoma; 105% in the experiment on SW-620 colon; 96.5% with MCF7 breast; 107% with HCT-116 colon. Moreover, the growth in the experiment on HCC-2998 colon was 110%; in the experiment on KM12 colon it was 109%.

`CC1(C)CC[C@]2(C(=O)O)CC[C@]3(C)C(=CC[C@@H]4[C@@]5(C)C/C(=C/O)C(=O)C(C)(C)[C@@H]5CC[C@]43C)[C@@H]2C1`: the growth was 61.9% in the experiment on T-47D breast; 88.6% in the experiment with BT-549 breast; 69.7% in the experiment with MDA-MB-435 melanoma; 12% in the experiment with SW-620 colon; 29.5% in the experiment with MCF7 breast; 12.7% in the experiment with HCT-116 colon. Moreover, the growth in the experiment with HCC-2998 colon is 50.5%; with KM12 colon it was 15.7%.

As for `CN(C)CC(=O)Nc1ccc2ncnc(Nc3ccc(Oc4cccc(C(F)(F)F)c4)c(Cl)c3)c2c1`, the growth with T-47D breast was 48.6%; in the experiment with BT-549 breast, 77.5%; in the experiment on MDA-MB-435 melanoma, 61%; in the experiment with SW-620 colon, 64.6%; in the experiment on MCF7 breast, 41.6%; with HCT-116 colon, 44.1%. For the same compound, the growth is 23.7% in the experiment on HCC-2998 colon and 55.5% with KM12 colon.

Regarding `COc1cc2c(c(OC)c1OC)CCC(c1cccc(C(=O)Nc3cccc(Br)c3)c1)O2` (stereo not given), the growth was 40.6% in the experiment on T-47D breast; 80.8% with BT-549 breast; 69.6% with MDA-MB-435 melanoma; 79.6% with SW-620 colon; 77.8% in the experiment with MCF7 breast; 55% with HCT-116 colon. Further, the growth was 103% in the experiment with HCC-2998 colon and 81.2% with KM12 colon.

Turning to `O=C(CI)NC1Oc2ccccc2-c2oc(=O)c(-c3ccccc3)cc21` (stereo not given), the growth is -42.4% (active) with T-47D breast; -55.7% (active) in the experiment with BT-549 breast; 17.9% in the experiment on MDA-MB-435 melanoma; -48.3% (active) with SW-620 colon; -53.3% (active) with MCF7 breast; -37.5% (active) with HCT-116 colon. For the same compound, the growth was 78.2% in the experiment with HCC-2998 colon and 2.37% (active) in the experiment with KM12 colon.

Turning to `C=C(C)[C@@H]1CC[C@]2(C(=O)NCC#CCN3CCN(C)CC3)CC[C@]3(C)[C@H](CC[C@@H]4[C@@](C)(CCC#N)[C@H](C(=C)C)CC[C@]43C)[C@@H]12`, the growth with T-47D breast was 34.9%; in the experiment with BT-549 breast, 78.6%; in the experiment on MDA-MB-435 melanoma, 54.6%; with SW-620 colon, 45.5%; with MCF7 breast it was 50.5%; in the experiment with HCT-116 colon, 26.4%. In addition, the figures for the growth in the experiment on HCC-2998 colon and in the experiment with KM12 colon were 25.2% and 45.9%, respectively.

In the case of `CCCCC(=O)Nc1ncc(Cc2ccc(Cl)cc2)s1`, the growth was 56.4% with T-47D breast; 65% in the experiment on BT-549 breast; 0.64% (active) with MDA-MB-435 melanoma; 37.7% with SW-620 colon; 37.4% in the experiment on MCF7 breast; 53.6% with HCT-116 colon. The growth is 65.8% with HCC-2998 colon and 38.8% with KM12 colon.

For `Cc1ccc(-c2nc(/C=C3/C(=O)Nc4ccccc43)c3ccccn23)cc1`, the growth in the experiment on T-47D breast was 80.7%; with BT-549 breast, 104%; in the experiment on MDA-MB-435 melanoma it was 94.3%; with SW-620 colon it was 64.8%; with MCF7 breast, 37.2%; in the experiment with HCT-116 colon, 66.8%. For the same compound, the growth with HCC-2998 colon is 109%; in the experiment with KM12 colon, 88.4%.

With `C=C(C)[C@@H]1CC[C@]2(C(=O)O)CC[C@]3(C)[C@H](CC[C@@H]4[C@@]5(C)C[C@@H](Cc6cn(CCO[C@@H]7O[C@H](COC(C)=O)[C@H](OC(C)=O)[C@H](OC(C)=O)[C@H]7OC(C)=O)nn6)[C@H](O)C(C)(C)[C@@H]5CC[C@]43C)[C@@H]12`, the growth in the experiment on T-47D breast is 51.6%; in the experiment on BT-549 breast it was 42.7%; in the experiment on MDA-MB-435 melanoma, 94.2%; in the experiment on SW-620 colon, 77.1%; in the experiment with MCF7 breast, 47.1%; in the experiment on HCT-116 colon it was 44.7%. Further, the values for the growth in the experiment on HCC-2998 colon and with KM12 colon were 81.5% and 55.9%, respectively.

Take `CC1(C)CC[C@]2(c3nnc(-c4ccncc4)o3)CC[C@H]3C(=CC[C@H]4[C@@]3(C)CC[C@H]3C(C)(C)C(=O)CC[C@]43C)[C@@H]2C1`: the growth with T-47D breast is 67.4%; with BT-549 breast it was 88.1%; in the experiment on MDA-MB-435 melanoma it was 78.2%; in the experiment on SW-620 colon, 59%; with MCF7 breast, 53.5%; with HCT-116 colon, 29%. Moreover, the growth with HCC-2998 colon was 75.3%; in the experiment with KM12 colon, 70%.

Regarding `CCOC(=O)c1cc(C(=O)c2cc(OC)c(OC)c(OC)c2)n2ccc(-c3ccncc3)cc12`, the growth in the experiment on T-47D breast was 84.1%; in the experiment on BT-549 breast, 90.6%; in the experiment on MDA-MB-435 melanoma, 106%; with SW-620 colon, 105%; with MCF7 breast it was 107%; with HCT-116 colon, 76.3%. For the same compound, the growth with HCC-2998 colon was 115%; with KM12 colon, 100%.
